# Screening data as filed in PubChem BioAssay.
# BAZ2B block – blocks human BAZ2B; Q9UIF8; 360,000 tested, 4.4% active; AlphaScreen BAZ2B-H3K14Ac peptide displacement; Potency, µM (doses to about 114 µM), inactives show at the top dose activity change, negative = inhibition, actives largely listed as inhibitors; note: % is set by controls: 0 for no effect and ±100 for the full control effect; nearly all actives have a fitted effect of over 60% in size
#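 Inhibition is scored as reduced AlphaScreen emission. The BAZ2B/b-H3(5-23)K14Ac complex (50 nM each) in PBS pH 7.4, 0.01% Tween-20 meets compound (up to 110 uM) for 30 min at RT before bead addition.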
# GLS inh – glutaminase GLS (human) inhibition | 410,000 tested, 0.21% active | GLS enzymatic activity, qHTS titration | Potency, µM (highest dose often 45.5 µM), for inactives: top-dose activity change, negative = inhibition, usual class: inhibitors | O94925; note: % is set by controls: 0 for no effect and ±100 for the full control effect
#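 Read-out is an Amplex red fluorescence increase coupled through glutamate oxidase and HRP, measured before and after 30 min room-temperature incubation. hKGA is in 45 mM KH2PO4 (pH 8.2) with 0.02% Tween-20; glutamine added as 1mM solution.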
# JMJD2A Tudor inh – inhibitors of human JMJD2A Tudor domain; 390,000 tested, 4.4% active; O75164; Potency, µM (doses to about 114 µM), for the others: at the top dose activity change, negative = inhibition, usual class: inhibitors; AlphaScreen JMJD2A-Tudor / H3K4me3 peptide binding; note: % is set by controls: 0 for no effect and ±100 for the full control effect; nearly all actives have a fitted effect of over 50% in size
# HP1b chromo inh – HP1-beta chromodomain-methylated histone interaction inhibition | AlphaScreen HP1-beta / biotin-H3K9me3 peptide binding | P83916 | Potency, µM (top dose mostly 114 µM), without a hit: at the top dose activity change, negative = inhibition, hits mostly inhibitors | 390,000 tested, 0.56% active | AID 540317; note: nearly all actives have a fitted effect of over 70% in size
# Target sequence (P83916 whole entry, looked up): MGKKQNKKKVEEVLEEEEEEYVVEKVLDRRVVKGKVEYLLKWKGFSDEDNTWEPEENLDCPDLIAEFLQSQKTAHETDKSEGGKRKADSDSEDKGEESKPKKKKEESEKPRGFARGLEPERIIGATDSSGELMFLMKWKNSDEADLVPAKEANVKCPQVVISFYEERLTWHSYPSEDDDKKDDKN
#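 Compound inhibition of the preformed complex between 50 nM HP1-beta and 50 nM biotinylated H3K9me3 peptide was read by AlphaScreen. Buffer was PBS pH 7.4 with 0.01% Tween-20. Incubations ran 30 min at room temperature, with 10 ug/mL donor/acceptor beads.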
# G9a block – blocks human histone lysine methyltransferase G9a; Q96KQ7; G9a H3K9 monomethylation, AlphaScreen, 2 h; Potency, µM (titrated, usually from 102 µM), without a hit: top-dose activity, negative = inhibition, hits mostly inhibitors; 350,000 tested, 8.8% active; note: % is set by controls: 0 for no effect and ±100 for the full control effect; nearly all actives have a fitted effect of over 75% in size
# Target sequence (Q96KQ7 913-1193 limits assumed): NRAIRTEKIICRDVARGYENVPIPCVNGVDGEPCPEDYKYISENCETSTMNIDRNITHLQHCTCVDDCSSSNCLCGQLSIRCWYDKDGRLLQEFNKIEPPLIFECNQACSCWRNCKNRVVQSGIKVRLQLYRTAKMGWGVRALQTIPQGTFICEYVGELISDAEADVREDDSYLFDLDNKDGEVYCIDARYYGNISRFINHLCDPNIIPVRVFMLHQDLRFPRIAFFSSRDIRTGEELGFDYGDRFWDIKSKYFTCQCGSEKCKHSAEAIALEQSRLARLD
#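 G9a (20 nM) preincubated 15 min RT with compounds, then 500 nM biotinylated H3K9 peptide and 20 uM SAM added; 2 h RT reaction. Monomethyl-H3K9 product detected by AlphaScreen with anti-H3K9me1 antibody, streptavidin donor and anti-rabbit IgG acceptor beads.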
# Starred values were filed as active, the others as inactive; ? = inconclusive; . = no result given; ! = a repeat was not active; [ ] = dose if it differs, or a comment. This is a sample that favours compounds with a hit; in the whole collection about 10% have one here. Calls come from the whole dose curve; as a rule, active = well fitted curve in the direction sought with a large enough effect; inconclusive = small, poorly fitted or top-dose-only effect, or another doubt; inactive = no such curve, though single readings can be large; an effect the other way counts as inactive or inconclusive. Potency is the fitted concentration of half-maximal effect.
SMILES,BAZ2B block,GLS inh,JMJD2A Tudor inh,HP1b chromo inh,G9a block
C=CCN1CC[C@@]2(C)c3cc(O)ccc3CC1[C@@H]2C,2%,45%,-24%,29%,45µM*!
Nc1ccc(C2(c3ccc(N)cc3)CN3CCC2CC3)cc1,-3%,26%,-24%,3%,5.6µM*
CCOC(=O)N1CCC(NC(=O)CCc2nc(C3=CCN(C)CC3)no2)CC1,79µM*,-15%,-6%,13%,?
Cc1cc(C)c(C(=O)CN2CCOCC2)c(C)c1,-7%,-2%,?,64%,3.2µM*
N#Cc1ccc(CN2CC[C@@]3(CCCN(C(=O)Oc4ccccc4)C3)C2)cc1,.,.,.,.,0%[12.7 µM]
O=P(OCC(F)(F)C(F)F)(N1CCCCC1)N1CCCCC1,-5%,6%,-3%,12%,45µM*
CCCN1CCc2cccc3c2[C@H]1Cc1ccc(O)c(O)c1-3,.,?,22µM*,16µM*,1.7µM*
CCc1ccc(N2C(=O)NC(=O)/C(=C\c3cccn3CCOc3ccc(C(C)C)cc3)C2=O)cc1,-18%,2%,?,19%,7.1µM*
CCN1C(=O)C(=Cc2ccc(N3CCOCC3)o2)C(=O)N(CC)C1=S,40µM*,1%,-34%,-8%,.
O=C(COc1ccc2ccccc2c1)N1CCN(Cc2c[nH]c3ccccc23)CC1,50µM*,-1%,8.9µM*,?,?
O=C(Oc1ccccc1)N1CCC2(CCN(Cc3ccccc3)CC2)CC1,.,.,.,.,8%[12.7 µM]
CC(C)N1C(=O)CC2(CC[N+](C)(CCOC(=O)C(O)(c3ccccc3)c3ccccc3)CC2)C1=O (centres undefined),-24%,-5%,-5%,46%,40µM*
NCCc1cccc(O)c1,.,.,.,.,35%[59 µM]
Cn1c(O)c(N=Nc2ccc(S(=O)(=O)N3CCOCC3)cc2)c(=O)n(C)c1=O,-22%,0%,-28%,-2%,?
N[C@@]1(C(=O)O)CC[C@@H](C(=O)O)C1,-1%,-4%,50µM*,-16%,30µM*!
COc1cccc(CNC(=O)CSc2ccc(-c3ccco3)nn2)c1,?,-8%,-23%,21%,28µM*
c1ccc2c(c1)Sc1ccccc1N2C[C@H]1CN2CCC1CC2,.,-5%,.,.,.
CN(C)c1c([N+](=O)[O-])cc(N2C(=O)C=CC2=O)cc1[N+](=O)[O-],.,?,8.9µM*,14µM*,.
O=[As]O[As]=O (centres undefined),.,-5%,.,.,26%[59 µM]
O=C(Nc1nnc(-c2ccco2)o1)c1cccc2ccccc12,?,0%,?,32%,9%
C/C(=N\Nc1ccccc1)c1c(O)n(-c2ccccc2)c(=O)[nH]c1=O,-17%,-13%,4%,35%,50µM*
C=C1C/C(=C\C)C(=O)O[C@@H]2CCN3CC=C(COC(=O)[C@@]1(C)O)[C@H]23,.,.,.,.,22%[21.5 µM]
CCCCCSc1cc(OC)c(CCN)cc1OC,?,-10%,?,-31%,-13%[59 µM]
O=C(Cc1ccccc1)c1ccccn1,.,0%,3.5µM*,-20%,.
COC(=O)C1=C(c2ccc3ccccc3c2)C[C@@H]2CC[C@H]1N2C(=O)NCC1CC1,-9%,3%,-8%,27%,-16%[0.501 µM]
SMILES,BAZ2B block,GLS inh,JMJD2A Tudor inh,HP1b chromo inh,G9a block
C[N+]12CCC(CC1)C(=C(c1ccccc1)c1ccccc1)C2,4%,8%,-13%,12%,3.5µM*
COc1ccc(C(=O)CN2CCOCC2)cc1F,-12%,9%,-31%,34%,28µM*
COc1cc2c(ccc3c4cc(OC)c(OC)cc4c[n+](C)c23)cc1O,.,20%,-26%,20%,.
O=C(CCS(=O)(=O)c1ccccc1)Nc1nnc(-c2ccco2)o1,50µM*,-1%,25µM*,23%,32µM*
COc1ccc(-c2c3c(=O)n(C)c(=O)n(C)c3c3n2-c2ccccc2NC3c2ccccc2OC)cc1 (centres undefined),-5%,2%,-13%,28%,?
COc1ccc(Cc2c(O)[nH]c(=S)[nH]c2=O)cc1,1%,?,?,-8%,7.9µM*
COc1ccccc1CNC(=O)C(NS(=O)(=O)c1ccc2c(c1)oc(=O)n2C)C(C)C (centres undefined),-2%,-4%,-6%,46%,-3%
CC[N+](C)(CC)CCCOC(=O)C(O)(c1ccccc1)C1CCCCC1 (centres undefined),-28%,12%,40µM*,?,?
COc1ccc(CCNCc2ccc(C)s2)cc1OC,-18%,-14%,-23%,5%,-28%
[Hg+][c]1ccccc1,.,13µM*,.,.,?
COc1ccc2c(c[n+](C)c3c4cc5c(cc4ccc23)OCO5)c1OC,.,.,.,.,17µM*
CN1CCCCC1c1ccc(-c2cccnc2)nc1 (centres undefined),?,4%,-18%,32%,-118%[59 µM]
Cn1c(O)c(C(=O)c2ccccc2)c(=O)n(C)c1=O,6%,0%,-18%,45%,-7%[12.7 µM]
CC1CC[C@]2(NC1)OC1CC3C4CC=C5CC(O)CC[C@@]5(C)C4CC[C@]3(C)C1C2C (some centres undefined),.,.,.,.,-48%[2.33 µM]
O=C1NC(=O)C(=Cc2ccc(-c3ccc(F)cc3O)o2)C(=O)N1,56µM*,11%,?,-16%,7.1µM*
Oc1ccc2ccccc2c1CN1CC=C(c2ccccc2)CC1,-15%,-22%,-2%[57.1 µM],51%,45µM*
O=C(/C=C/c1ccccc1)N1Cc2ccccc2-n2nncc2C1,.,8%,.,.,.
Cc1ccc(NC(=O)Nc2ccc3nc(N4CCN(C)CC4)cc(C)c3c2)cc1F,3%[57.1 µM],13%,-14%,41%,-31%[59 µM]
CC(C)n1cnc2c(C(=O)N[C@H]3CN4CCC3CC4)cc(Cl)cc21,.,.,.,.,28%[59 µM]
Cc1nc2ccccc2n1C1CCN(Cc2nnnn2CCc2ccccc2)CC1,?,-5%,?,11%,50µM*
c1cnc(N2CC[C@@]3(CCCNC3)C2)nc1,.,.,.,.,-21%[12.7 µM]
COc1ccccc1N1CCN(Cc2c(F)cccc2Cl)CC1,?,.,3%,29%,?
O=[N+]([O-])c1c(Cl)c(Cl)cc(Cl)c1Cl,.,-18%[99.4 µM],.,.,.
COCCN1C(=O)NC(=O)/C(=C\c2ccc(Br)cc2)C1=O,-5%,-16%,?,11%,45µM*
O=[N+]([O-])c1ccc(Nc2ccccc2)cc1,13%,21%,-3%,53%,14%[59 µM]
CC(C)n1c(/C=C/[C@H](O)C[C@H](O)CC(=O)O)c(-c2ccc(F)cc2)c2ccccc21,-3%,7%,-25%,.,?
